Source: PubChem
A selection: hits, their analogues and other compounds. The true share with any hit is near 7.8%.
sEH inh = soluble epoxide hydrolase inhibitors, primary screen, biochemical, human sEH. inhibition, % at 2 µM. actives 0.34% (n = 91,000). AID 707, 2007. recombinant human sEH enzymatic activity assay; in the data active = inhibition above about 80%
sEH act = soluble epoxide hydrolase activators, primary screen, biochemical, human sEH | Bifunctional epoxide hydrolase 2 (Homo sapiens), P34913 | purified human sEH enzymatic activity, activator screen | activation, % at 2 µM | actives 0.04% (n = 91,000) | AID 717, 2007; in the data active = activation above about 37%
PostGolgi yeast = phenotypic screen on post-Golgi transport, primary screen; post-Golgi transport phenotypic cell assay; inhibition, % at 10 µM; actives 0.9% (n = 98,000);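 note: yeast cells grown in 1536-well plates; yeast grown about 18 h at 30C before absorbance read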
Cav3 T inh = Cav3.2 calcium influx blockers – cell-based, Fluo-4 calcium fluorescence, FDSS, MLSMR library, primary screen; Voltage-dependent T-type calcium channel subunit alpha-1H (Homo sapiens), O95180; Cav3.2-expressing cells; hits give low values; B-score at 10 µM; actives 4% (n = 100,000); AID 449739, 2010;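 active = single-dose well whose peak fluorescence ratio is a statistical outlier from its plate by either plate-standardised score or position-corrected B-score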
PostGolgi ctrl = growth inhibition of yeast control strain, primary screen, counter-screen for post-Golgi transport modulator project. efflux-deficient yeast background strain, growth absorbance A615, 16 h. inhibition, % at 10 µM. actives 5% (n = 98,000). AID 738, 2007
An asterisk follows results filed as active; . = not tested or not shown. Cut-off read from the data, not from the text of the source, unless noted: active = inhibition above about 30%; inactive = the rest.

SMILES | sEH inh | sEH act | PostGolgi yeast | Cav3 T inh | PostGolgi ctrl
CCCC(=O)Nc1cc(=O)n(C)c(=O)n1C | . | . | 16 | . | 14
Cc1cc(NCC(C)C)n2ncnc2n1 | -3 | 7 | 11 | 0.3 | 7
COc1ccccc1-c1cc(C(F)(F)F)nc(S(=O)(=O)CCCC(=O)NC(C)C)n1 | 4 | -4 | 2 | 0.02 | 43*
CC(C)(CSc1nncn1N)NS(=O)(=O)c1ccc(Cl)cc1 | 0 | 3 | -4 | 0.38 | 8
CN(c1ncc(C(F)(F)F)cc1Cl)n1cc(C(N)=O)c2ccccc2c1=O | 11 | -12 | -4 | 0.0091 | -5
O=C(CC1(O)C(=O)Nc2ccccc21)c1ccc(-n2cccc2)cc1 (stereo not given) | 7 | -9 | -4 | -0.0036 | 31*
COc1ccc(/C=C/C(=O)NC(=S)NNC(=O)Cc2cccs2)cc1 | -7 | 5 | 2 | . | -15
CCC(CC)NC(=O)c1cc2c(C)nn(Cc3ccccc3Cl)c2s1 | -11 | 10 | 0 | 0.063 | 38*
CCCCN(CC)c1nc(-c2ccncc2)nc2ccccc12 | -8 | 7 | 5 | -2.4 | 63*
Cc1nnc(-c2cccc(Br)c2)c2cn(-c3ccccc3)nc12 | -1 | 3 | 94* | 0.75 | 21
c1ccc(-c2nc3ccccn3c2NCc2ccc3c(c2)OCO3)cc1 | -10 | 8 | -3 | -4.2* | 3
CC(=O)OCc1c(C(F)(F)F)nn(C)c1SCc1ccc(Cl)cc1 | 12 | -10 | 11 | -1.3 | 29
CC[N+](C)(CC)CCOC(=O)C(O)(c1ccccc1)C1CCCCC1 (stereo not given) | . | . | . | -0.071 | .
CON1C(=O)C(=O)N(OC)C(C)(C)C1C (stereo not given) | -17 | 14 | 5 | -2.7 | 31*
Cc1nc2c(-c3ccccc3)c(C)nn2c(C)c1CCC(=O)O | 0 | 0 | -2 | 1.1 | 9
O=C(Nc1ccc2nc(C3CC3)n(Cc3ccc(F)cc3)c(=O)c2c1)c1ccco1 | . | . | 28 | -2.4 | 23
CO/N=C(\Cn1ncc(NC2CCCCC2)c(Br)c1=O)c1ccc(Cl)cc1 | -6 | 7 | 23 | 0.86 | 76*
COc1ccc(NC(=O)N2CCC(c3nc(-c4cccs4)no3)CC2)cc1 | 90* | -90 | 15 | . | -4
CC(C)[C@H](NC(=O)NC1CCCc2ccccc21)C(=O)O (stereo not given in full) | 20 | -19 | -3 | 0.99 | 33*
CN(CC(=O)O/N=C(\N)c1ccc([N+](=O)[O-])cc1)S(=O)(=O)c1ccc2ccccc2c1 | -4 | 0 | 10 | . | 29
COC(=O)CN(c1ccc(OC)cc1)S(=O)(=O)c1c(C)noc1C | -16 | 13 | 1 | 0.27 | 33*
Cn1c(=O)c2ncn(CC(=O)Nc3ccc4oc(-c5cccc6ccccc56)nc4c3)c2n(C)c1=O | 1 | 3 | . | . | .
CCCNC(=O)CC1Sc2ccccc2NC1=O (stereo not given) | -2 | 7 | -6 | -0.15 | 39*
CC(Nc1ccc(Br)cn1)c1cc(Cl)ccc1O (stereo not given) | 0 | 3 | -3 | . | 31*
Cc1c2cc(O)c(=O)cc-2oc2cc(O)c(O)cc12 | -11 | 13 | -6 | -3.9* | 12
SMILES | sEH inh | sEH act | PostGolgi yeast | Cav3 T inh | PostGolgi ctrl
CC1Cc2ccccc2N1c1nc(C2CC2)nc2c1nnn2Cc1ccccc1 (stereo not given) | -11 | 16 | . | -0.53 | .
CCOc1ccccc1-c1nn2c(Cc3ccccc3)nnc2s1 | . | . | 8 | -0.0038 | 78*
O=C1OC(OC2CCCCC2)(c2ccccc2)c2ccccc21 (stereo not given) | 8 | -6 | 6 | -0.76 | 39*
C=CCN1C(=O)CSc2ccc(C(=O)NCCC3=CCCCC3)cc21 | 89* | -89 | 2 | -3.7 | 23
COC(=O)C1=C(C(=O)OC)SC(=C2C(=S)C(C)(C)N(C(=O)CC(C)C)c3ccccc32)S1 | -4 | 0 | 0 | -4.2 | 7
COc1cccc(CNc2ncc(Br)cc2Br)c1O | . | . | 5 | -0.071 | 9
